# From PubChem BioAssay (NCATS)
# Several values for one entry are separate records, joined by “and”; a condition that tells them apart may be missing. Equal entries are not always repeated. A number with no mark means an inactive call. Inconclusive results are not listed. The list shows a part of the results. A call without a number means that no potency is given here. Activity calls are given as the source filed them. Unless noted, calls come from the whole dose curve; as a rule, active = well fitted curve in the direction sought with a large enough effect; inconclusive = small, poorly fitted or top-dose-only effect, or another doubt; inactive = no such curve, though single readings can be large; an effect the other way counts as inactive or inconclusive.
# Experiments:
# [1] = Counterscreen for APE1 Inhibitors: Fluorescent Dye Displacement Assay (AID 2564); details: DNA fluorescent dye displacement counterscreen, fluorescence; series mostly up to 28.5 µM;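 note: loss of thiazole orange fluorescence as the dye is displaced from duplex DNA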
# Summary of the method: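 Reaction mixture of 250 nM Thiazole Orange and 50 nM double-stranded abasic-site DNA was dispensed, compounds were pin-transferred, and fluorescence was read at endpoint (480 nm ex, 540 nm em). Reduced fluorescence indicated dye displacement by DNA binding.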
# [2] = biological target: Endonuclease 4 (Escherichia coli (strain K12)) (UniProt P0A6C1); test: Counterscreen for APE1 Inhibitors: qHTS Assay for Inhibitors of Endonuclease IV (AID 2565); details: E. coli Endo IV, fluorogenic AP-site DNA cleavage; series mostly up to 27.1 µM
# Summary of the method: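 The reaction buffer contained 50 mM Tris-HCl pH 7.5, 50 mM NaCl, 2 mM MgCl2, 1 mM DTT and 0.01% Tween-20. Incision of a 50 nM fluorophore/quencher THF substrate by 2 nM enzyme was measured kinetically.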
# [3] = biological target: DNA repair nuclease/redox regulator APEX1 (Homo sapiens) (UniProt P27695); test: Confirmation qHTS Assay for Inhibitors of the Human Apurinic/apyrimidinic Endonuclease 1 (APE1) (AID 2572); details: purified APE1, fluorogenic abasic-site DNA cleavage; series mostly up to 24.4 µM;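 note: fluorescence gain from purified APE1 cutting a TAMRA/BHQ-2 THF abasic duplex; nearly all actives have a fitted effect of over 30% in size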
# Chain of DNA repair nuclease/redox regulator APEX1 (Homo sapiens) (P27695 whole entry, looked up): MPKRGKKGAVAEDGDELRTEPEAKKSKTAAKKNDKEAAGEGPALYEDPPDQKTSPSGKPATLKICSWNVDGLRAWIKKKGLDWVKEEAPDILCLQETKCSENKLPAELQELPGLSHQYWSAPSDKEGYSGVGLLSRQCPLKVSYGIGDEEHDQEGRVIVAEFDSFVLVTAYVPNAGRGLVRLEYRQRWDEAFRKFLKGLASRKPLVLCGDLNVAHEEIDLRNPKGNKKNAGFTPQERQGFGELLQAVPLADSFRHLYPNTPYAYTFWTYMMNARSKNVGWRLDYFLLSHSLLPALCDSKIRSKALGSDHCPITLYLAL
# Summary of the method: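 Inhibition is measured on a short double-stranded THF-site oligo, 50 nM final, whose incision relieves BHQ-2 quenching of TAMRA. After 15 min enzyme–compound preincubation at RT, three reads a minute apart are taken.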
# [4] = biological target: DNA repair nuclease/redox regulator APEX1 (Homo sapiens) (UniProt P27695); test: qHTS FP-Based Assay for Inhibitors of the Human Apurinic/apyrimidinic Endonuclease 1 (APE1) (AID 2573); details: APE1 binding to TAMRA-labelled double-stranded DNA, fluorescence polarization displacement; series mostly up to 28.5 µM
# [5] = system: HIV-1 nucleocapsid protein NCp7 (binding to TG oligonucleotide); test: HIV Nucleocapsid (AID 346; call rule not given here;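 note: potency is the fitted concentration of half-maximal effect; potency is for inhibitors that block NC binding and lower polarization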); details: HIV-1 NC / fluorescein-TGTGTGTG probe, fluorescence polarization
# Summary of the method: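 Fluorescence polarization readout: labelled TG4xF oligo (10 nM) with 100 nM nucleocapsid protein, high-salt (250mM NaCl) Hepes pH 7.5 buffer containing zinc and fresh reducing agents. Compounds added by pin tool; incubation 1 hr, room temperature.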
# [6] = Cell Viability - LYMP2-011 (AID 969); details: LYMP2-011 lymphoblastoid cells viability; series mostly up to 92.2 µM;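 note: cells exposed to compound for 24 hours; nearly all actives have a fitted effect of over 60% in size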; note: potency is the fitted concentration of half-maximal effect
# Summary of the method: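 Cells seeded at 2500 per well rest 5 hr before compound addition, then incubate 24 hr at 37 C. CellTiter-Glo reagent is added for 30 min at room temperature before luminescence detection.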
# [7] = Cell Viability - LYMP2-013 (AID 970); details: LYMP2-013 lymphoblastoid cells viability; series mostly up to 92.2 µM;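 note: cells exposed to compound for 24 h at 37 °C; nearly all actives have a fitted effect of over 55% in size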; note: potency is the fitted concentration of half-maximal effect
# Summary of the method: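 In complete culture medium, human lymphoblastoid cells were dosed for 24 hr at 37 C, with tetraoctylammonium bromide (6.4pM to 92 uM) as positive control. Viability reflects luciferase-based ATP signal; AC50 derived from concentration-response curves.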
# [8] = Cell Viability - LYMP2-019 (AID 973); details: LYMP2-019 lymphoblastoid cell line viability; series mostly up to 92.2 µM;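 note: cells exposed to compound for 24 h at 37 °C; nearly all actives have a fitted effect of over 55% in size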; note: potency is the fitted concentration of half-maximal effect
# Summary of the method: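 AC50 values come from Hill-equation modelling of qHTS concentration-response curves, where viability is measured as luciferase-based ATP luminescence in the lymphoblastoid line after 24 hr compound exposure in complete culture medium.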
# [9] = biological target: Muscarinic acetylcholine receptor M1 (Rattus norvegicus) (UniProt P08482); test: qHTS Assay for Antagonists of Acetylcholine Muscarinic M1 Receptor: Kinetic Measurement of Intracellular Calcium Response (AID 943); details: M1-expressing cells, kinetic intracellular calcium fluorescence; series mostly up to 35.3 µM; note: nearly all actives have a fitted effect of over 75% in size; note: potency is the fitted concentration of half-maximal effect
# Chain of Muscarinic acetylcholine receptor M1 (Rattus norvegicus) (P08482 whole entry, looked up): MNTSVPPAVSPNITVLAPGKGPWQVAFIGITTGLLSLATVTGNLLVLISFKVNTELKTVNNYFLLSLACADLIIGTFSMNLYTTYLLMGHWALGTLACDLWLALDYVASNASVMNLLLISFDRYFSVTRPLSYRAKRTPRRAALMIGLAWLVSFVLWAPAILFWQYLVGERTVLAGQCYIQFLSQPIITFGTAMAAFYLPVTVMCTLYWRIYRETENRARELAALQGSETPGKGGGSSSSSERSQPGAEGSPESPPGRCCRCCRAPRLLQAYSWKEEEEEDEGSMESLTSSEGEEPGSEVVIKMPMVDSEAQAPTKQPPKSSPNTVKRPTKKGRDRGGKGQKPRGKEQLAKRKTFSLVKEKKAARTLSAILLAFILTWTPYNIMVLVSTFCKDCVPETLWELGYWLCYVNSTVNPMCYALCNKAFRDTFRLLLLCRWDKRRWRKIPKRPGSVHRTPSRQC
# Summary of the method: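 Quantitative HTS in CHO-M1 (rat receptor) cells: 10 min compound exposure ahead of 100 nM carbachol, Fluo-4 fluorescence followed 4 min, value expressed as peak-to-basal ratio.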
# [10] = qHTS Assay for Identification of Small Molecule Agonists for Hypoxia Response Element Signaling Pathway (AID 914; active = well fitted activation curve with a large enough effect in the signal ratio, with a control signal flat, not every such curve was filed as active; the % refers to the signal ratio); details: ME-180 (cervical carcinoma) HRE-bla reporter, beta-lactamase ratio, CoCl2, 17 h; activation: active compounds read high
# Summary of the method: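 A beta-lactamase reporter under hypoxia response element control in ME-180 cells served as the system. Compound titrations plus EC50 CoCl2 ran 17 h at 37 degrees Celsius; AC50 values were fitted from %Activity.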
# DFO2036 = test: qHTS profiling for inhibitors of Plasmodium falciparum proliferation (AID 504749); note: nearly all actives have a fitted effect of over 60% in size; details: P. falciparum in erythrocytes, SYBR Green DNA, 72 h; series mostly up to 28.7 µM
# Summary of the method: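 In a 72 h erythrocytic culture (37 C, humidified, 5% CO2) at 2.5% hematocrit and 0.3% starting parasitemia, compounds were tested; SYBR Green I in detergent lysis buffer stained parasite DNA overnight.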
# [11] = qHTS Assay for Identification of Small Molecule Antagonists for NFkB Signaling Pathway (AID 895; active = well fitted inhibition curve with a large enough effect in the signal ratio, with a control signal flat, not every such curve was filed as active; the % refers to the signal ratio); details: NFkB beta-lactamase reporter cells, FRET ratio 460/530; series mostly up to 38.3 µM
# Summary of the method: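 Beta-lactamase reporter read-out (460 and 530 nm emission ratio, 405 nm excitation, 2 hrs substrate loading RT) after 5 hr stimulation with 10 pM TNF alpha in compound-treated NFkB-bla ME-180 cells in low-serum medium.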
# [12] = biological target: DNA dC->dU-editing enzyme APOBEC-3G (Homo sapiens) (UniProt Q9HC16); test: qHTS for inhibitors of Vif-A3G interactions: Validation (AID 588379); details: Vif-A3G protein interaction assay; series mostly up to 46.1 µM
# Chain of DNA dC->dU-editing enzyme APOBEC-3G (Homo sapiens) (Q9HC16 whole entry, looked up): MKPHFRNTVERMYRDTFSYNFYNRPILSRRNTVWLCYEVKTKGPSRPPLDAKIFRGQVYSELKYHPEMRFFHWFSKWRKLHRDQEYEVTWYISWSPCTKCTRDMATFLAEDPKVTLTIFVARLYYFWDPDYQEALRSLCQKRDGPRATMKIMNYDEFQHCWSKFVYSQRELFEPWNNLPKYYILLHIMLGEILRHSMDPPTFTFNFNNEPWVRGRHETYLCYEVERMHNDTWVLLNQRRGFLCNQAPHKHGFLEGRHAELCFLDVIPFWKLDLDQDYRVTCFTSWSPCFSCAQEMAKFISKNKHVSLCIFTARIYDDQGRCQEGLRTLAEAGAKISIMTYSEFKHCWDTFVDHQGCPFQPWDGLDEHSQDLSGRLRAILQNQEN
# Summary of the method: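 Yellow fluorescence (Ex 488, Em 500-530) of Vif-coexpressing HeLa A3G-eYFP cells, scanned by Acumen cytometer, reports blocked A3G degradation. Cells plated at 700/well overnight at 37 deg C before compound addition, then a further overnight compound incubation at 37 deg C.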
# [13] = Cell Viability - LYMP1-002 - Assay at 40 hr (AID 994); details: LYMP1-002 lymphoblastoid cell viability; series mostly up to 92.2 µM; note: nearly all actives have a fitted effect of over 60% in size; note: potency is the fitted concentration of half-maximal effect
# Summary of the method: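 Concentration-dependent ATP loss after 40 hr treatment at 37 C defined toxicity; AC50 values were obtained by fitting the standard Hill equation.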
# [14] = Cell Viability - MRC5 (AID 434; calls by dose curve;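 note: potency is the fitted concentration of half-maximal effect; cells exposed to compound for 40 hours at 37 °C; potency reflects cytotoxicity seen as loss of intracellular ATP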); details: MRC5 lung fibroblast viability, qHTS
# Summary of the method: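 AC50 values come from Hill-equation fits of intracellular ATP loss, measured by CellTiter-Glo luminescence. Normal lung fibroblasts (MRC5) had 40 hr compound treatment at 37 C, normalized between DMSO and 100 uM tamoxifen.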
# [15] = Cell Viability - SH-SY5Y (AID 544); details: SH-SY5Y neuroblastoma cell viability; viability change, negative = cytotoxic: at 92.2 µM (top of the series);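 note: cells exposed to compound for 40 hours; nearly all actives have a fitted effect of over 55% in size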
# Summary of the method: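 Quantitative HTS in SH-SY5Y neuroblastoma cells, 40 hr treatment at 37 °C, ATP content by luciferase luminescence; AC50 from Hill fits.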
# [16] = Cellular Toxicity (caspase-3) N2a (AID 665); details: N2a cells, luminescence, normalized: DMSO 0%, 10 µM staurosporine 100%; at 92.2 µM (top of the series);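 note: compound exposure lasted 16 h at 37 °C before readout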
# Summary of the method: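 Concentration-response qHTS: compound-induced caspase-3/7 luminescence in N2a cells (16 h, 37 °C), relative to DMSO and 10 uM staurosporine controls; AC50 obtained using the standard Hill equation.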
# [17] = qHTS assay to identify small molecules that stimulate interleukin-8 (IL-8) secretion (AID 651758; active = well fitted activation curve with a large enough effect in the signal ratio; the % refers to the signal ratio); details: HTRF ratio (665/615); series mostly up to 92.2 µM
# Summary of the method: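 Secreted IL-8 measured homogeneously by TR-FRET (two labelled anti-IL-8 antibodies, 1-3 h at room temperature) after a 16 h, 37 C compound treatment of THP-1 cells at 2000 cells/well.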
# [18] = biological target: Bile acid receptor (Homo sapiens) (UniProt Q96RI1); test: qHTS assay for small molecule antagonists of farnesoid X receptor signaling (AID 588526; calls by dose curve); details: HEK293T FXR-UAS-bla, beta-lactamase ratio, antagonist mode; series mostly up to 76.7 µM
# Chain of Bile acid receptor (Homo sapiens) (Q96RI1 whole entry, looked up): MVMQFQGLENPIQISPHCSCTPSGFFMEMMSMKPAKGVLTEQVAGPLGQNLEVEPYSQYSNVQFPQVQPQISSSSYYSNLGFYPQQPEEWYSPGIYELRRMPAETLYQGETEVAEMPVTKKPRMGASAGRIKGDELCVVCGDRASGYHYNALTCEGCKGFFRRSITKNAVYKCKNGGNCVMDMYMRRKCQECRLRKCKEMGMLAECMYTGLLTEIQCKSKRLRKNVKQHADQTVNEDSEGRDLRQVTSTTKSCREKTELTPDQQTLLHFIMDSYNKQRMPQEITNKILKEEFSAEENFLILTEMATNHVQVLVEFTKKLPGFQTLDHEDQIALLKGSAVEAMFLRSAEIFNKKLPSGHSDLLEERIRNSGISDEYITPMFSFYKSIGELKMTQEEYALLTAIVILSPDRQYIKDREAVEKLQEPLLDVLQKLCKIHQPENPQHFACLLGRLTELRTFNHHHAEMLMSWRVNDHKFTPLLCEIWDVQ
# Summary of the method: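 Beta-lactamase reporter antagonist mode: HEK293T FXR-UAS-bla cells, titrated compound, CDCA stimulation, 16 h 37 C, CCF4 dye 2 h RT. Data normalized to CDCA 50 uM and DMSO; Hill-fit IC50.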
# [19] = biological target: Bile acid receptor (Homo sapiens) (UniProt Q96RI1); test: qHTS assay for small molecule agonists of farnesoid X receptor signaling (AID 588527; calls by dose curve); details: HEK293T FXR-UAS-bla, beta-lactamase ratio, 16 h; active compounds read high
# Summary of the method: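 FXR-UAS-bla HEK293T cells (10% dialyzed FBS) preincubated 5-7 h at 37 C, then compounds at up to 92 uM for 16 h at 37 C. CCF4 beta-lactamase read-out after 2 h RT. Normalized to chenodeoxycholic acid (100 uM) and DMSO; Hill fit gave EC50 and efficacy.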
smiles,measurement,setting,value
CCNC[C@H](O)c1cccc(O)c1,outcome,[1],inactive
same,outcome,[2],inactive
same,outcome,[3],inactive
same,outcome,[4],inactive
O=C(Nc1cccc(F)c1)N1CC[C@@]2(CCCN(C(=O)Oc3ccccc3)C2)C1,Potency,[5],> 20 µM
C=CCc1ccc(OC)cc1,Potency,[6],inactive
same,Potency,[7],inactive
same,Potency,[8],inactive
NC[C@H](O)c1ccc(O)cc1,Potency,[9],inactive
CN1CCCC2(CCN(C(=O)c3ccco3)CC2)C1,activation,[10],-1.89%
CN(C)C(=O)Oc1cc(OC(=O)N(C)C)cc([C@@H](O)CNC(C)(C)C)c1,Potency,DFO2036,inactive
CCC[C@@](C)(COC(N)=O)COC(=O)NC(C)C,activation,[10],-3.35%
CC(C)[C@@]1(NC(=O)[C@@H]2C[C@H]3c4cccc5[nH]cc(c45)C[C@@H]3N(C)C2)O[C@]2(O)[C@H]3CCCN3C(=O)CN2C1=O,activation,[10],9.33%
COc1ccc(OC)c([C@H](O)[C@H](C)N)c1,Potency,[11],inactive
same,Potency,[9],inactive
C[N+]1([O-])[C@@H]2CC[C@H]1CC(OC(=O)[C@@H](CO)c1ccccc1)C2 (stereo partly specified),Potency,DFO2036,inactive
CS(=N)(=O)CC[C@@H](N)C(=O)O (stereo partly specified),Potency,[9],inactive
N[C@H]1C[C@H]1c1ccccc1,Potency,DFO2036,inactive
CC(C)N(CC[C@@](C(N)=O)(c1ccccc1)c1ccccn1)C(C)C,Potency,[11],inactive
same,Potency,[9],4.47 µM (active) and 3.98 µM (active)
COc1cc(N)c(Cl)cc1C(=O)N[C@@H]1CN2CCC1CC2,outcome,[12],inactive
O=C1C(Cl)=C(Cl)C(=O)C(Cl)=C1Cl,Potency,[7],31.6 µM (active)
same,Potency,[13],39.8 µM (active)
O=C(O)COc1ccc(Cl)cc1Cl,Potency,[14],> 92 µM
same,Potency,[15],inactive
same,caspase-3 activation,[16],-2.05% and -1.8%
same,Potency,[8],inactive
CCNc1nc(Cl)nc(NC(C)C)n1,Potency,[15],inactive
same,caspase-3 activation,[16],-0.492%
same,Potency,[8],inactive
same,Potency,[17],inactive
CCCCCCCCCc1ccc(O)cc1,Potency,[17],inactive
C[N+]1=Cc2cc3c(cc2CC1)OCO3,outcome,[12],inactive
c1cncc([C@H]2CCCCN2)c1,outcome,[12],inactive
ClC1=C(Cl)C2(Cl)C3C4CC(C5OC45)C3C1(Cl)C2(Cl)Cl (stereo unspecified),Potency,[14],> 92 µM
same,Potency,[15],inactive
same,Potency,[6],39.8 µM (active)
same,Potency,[13],12.6 µM (active)
CCc1cccc(CC)c1N(COC)C(=O)CCl,Potency,[8],50.1 µM (active)
same,outcome,[18],inactive
same,activation,[19],-2.1%
COP(=S)(OC)Oc1ccc([N+](=O)[O-])cc1,Potency,[14],> 92 µM
same,Potency,[13],inactive
same,outcome,[18],inactive
same,activation,[19],0.0258% and 2.38%
COC(=O)NC(=S)Nc1ccccc1NC(=S)NC(=O)OC,caspase-3 activation,[16],0.433%
same,Potency,[7],inactive
same,outcome,[18],inactive
same,activation,[19],1.1% and -0.86%
ClC(Cl)=C(c1ccc(Cl)cc1)c1ccc(Cl)cc1,Potency,[15],inactive
same,caspase-3 activation,[16],2.33% and 2.48%
same,Potency,[6],inactive
same,Potency,[7],inactive
same,outcome,[18],inactive
same,activation,[19],-9.46%
same,Potency,[17],inactive
